Source: PubChem BioAssay (NCATS)
Several values for one entry are separate records, joined by “and”; a condition that tells them apart may be missing. Identical values can stand only once. Records with an inconclusive call do not appear. Activity calls are given as the source filed them. Unless noted, the call rests on the fitted dose curve; in most records, active means well fitted curve in the direction sought with a large enough effect; inconclusive means small, poorly fitted or top-dose-only effect, or another doubt; inactive means no such curve, though single readings can be large; an effect the other way counts as inactive or inconclusive.

Key:
[1] = target: Cellular tumor antigen p53 (Homo sapiens) (UniProt P04637); experiment: Primary qHTS for small molecule compounds that upregulate eGFP-tagged delta133p53alpha (in N-terminal) cells. (AID 2060322); settings: NCI-H358 eGFP-delta133p53alpha fluorescence, 24 h; activation: stronger effect = higher value; further: nearly all actives have a fitted effect of over 75% in size; further: potency means the concentration at half of the fitted maximal effect;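 on activation: series mostly up to about 56 µM; 0% = DMSO vehicle and 100% = reference activator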
Cellular tumor antigen p53 (Homo sapiens), sequence (P04637 whole entry, looked up): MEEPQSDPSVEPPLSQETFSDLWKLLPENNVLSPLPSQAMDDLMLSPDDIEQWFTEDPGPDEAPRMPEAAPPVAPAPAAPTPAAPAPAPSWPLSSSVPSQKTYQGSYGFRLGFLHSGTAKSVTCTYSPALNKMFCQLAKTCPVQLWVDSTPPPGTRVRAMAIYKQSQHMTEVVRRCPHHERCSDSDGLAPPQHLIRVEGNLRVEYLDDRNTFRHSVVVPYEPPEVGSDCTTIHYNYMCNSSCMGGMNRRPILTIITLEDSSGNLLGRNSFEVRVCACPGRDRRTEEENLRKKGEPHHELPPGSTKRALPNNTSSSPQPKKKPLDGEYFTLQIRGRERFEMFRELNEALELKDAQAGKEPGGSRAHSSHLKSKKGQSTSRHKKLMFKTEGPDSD
Procedure, shortened: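 NCI-H358 cells pre-induced 24 h with 10 ng/ml doxycycline to express N-terminal eGFP-delta133p53alpha, then dosed 24 h at 37C without doxycycline; fixed, Hoechst-stained, GFP intensity by laser scanning cytometry, normalized to DMSO (0%) and 57.5 uM 5-azacytidine (100%).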

[2] = target: Aldehyde dehydrogenase, mitochondrial (Homo sapiens) (UniProt P05091); experiment: qHTS for Inhibitors of the Aldehyde Dehydrogenase Family (ALDH2) Validation screens (AID 2061302; active means well fitted inhibition curve with a large enough effect; title and protocol of this record describe different tests;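 further: plate controls were DMSO vehicle for no effect and maximal DPI positive control response for full effect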)
[3] = target: Retinaldehyde dehydrogenase 3 (Homo sapiens) (UniProt P47895); experiment: qHTS for Inhibitors of the Aldehyde Dehydrogenase Family (ALDH1A3) Validation screen (AID 2061312); further: nearly all actives have a fitted effect of over 45% in size; further: potency means the concentration at half of the fitted maximal effect
[4] = BET inhibitor-based combinations targeting novel dependencies in MECOM-rearranged (r) AML: SET-2 cell line (AID 2202231); settings: SET-2 AML cells viability, CellTiter-Glo luminescence, 48 h; viability: stronger effect = lower value, concentration not given here; further: nearly all actives have a fitted effect of over 35% in size; further: potency means the concentration at half of the fitted maximal effect;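 on viability: plate controls were DMSO treated cells for no effect and wells without cells for full effect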
Procedure, shortened: (§1)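 Cells were plated at 500 per well and exposed to an 11-point dose series of each drug for 48 hr. Viability was measured by CellTiter-Glo luminescence, normalized to DMSO and empty-well controls, and summarized as AUC and per-cell-line Z-AUC.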

[5] = BET inhibitor-based combinations targeting novel dependencies in MECOM-rearranged (r) AML: OCI-AML3 cell line (AID 2202232); settings: Potency: OCI-AML3 viability; further: nearly all actives have a fitted effect of over 35% in size; further: potency means the concentration at half of the fitted maximal effect
Procedure, shortened: as §1

[6] = BET inhibitor-based combinations targeting novel dependencies in MECOM-rearranged (r) AML: MV-4-11 cell line (AID 2202233); further: nearly all actives have a fitted effect of over 45% in size; further: potency means the concentration at half of the fitted maximal effect
Procedure, shortened: (§2)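 Activity is given as area under the curve and as Z-AUC, mean-centred within each cell line. It comes from 11-point dose curves normalized to DMSO and empty wells. CellTiter-Glo luminescence was read after 48 hr drug exposure of 500 cells/well.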

[7] = BET inhibitor-based combinations targeting novel dependencies in MECOM-rearranged (r) AML: HNT-34 cell line (AID 2202234); further: nearly all actives have a fitted effect of over 35% in size; further: potency means the concentration at half of the fitted maximal effect
Procedure, shortened: as §2

[8] = BET inhibitor-based combinations targeting novel dependencies in MECOM-rearranged (r) AML: UCSD-AML1 cell line (AID 2202235); further: nearly all actives have a fitted effect of over 40% in size; further: potency means the concentration at half of the fitted maximal effect
Procedure, shortened: as §2

[9] = BET inhibitor-based combinations targeting novel dependencies in MECOM-rearranged (r) AML: AML-191 cell line (AID 2202236;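 further: plate controls were vehicle wells for no effect and wells without cells for full effect; nearly all actives have a fitted effect of over 35% in size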)
Procedure, shortened: as §1

[10] = BET inhibitor-based combinations targeting novel dependencies in MECOM-rearranged (r) AML: AML-194 cell line (AID 2202237;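 further: plate controls were vehicle wells for no effect and wells without cells for full effect; nearly all actives have a fitted effect of over 40% in size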)
Procedure, shortened: as §1

[11] = target: Aldehyde dehydrogenase 1A1 (Homo sapiens) (UniProt P00352); experiment: qHTS for Inhibitors of the Aldehyde Dehydrogenase Family (ALDH1A1) Confirmatory screens (AID 2061316); further: nearly all actives have a fitted effect of over 65% in size; further: potency means the concentration at half of the fitted maximal effect
[12] = target: Aldehyde dehydrogenase, mitochondrial (Homo sapiens) (UniProt P05091); experiment: qHTS for Inhibitors of the Aldehyde Dehydrogenase Family (ALDH2) Confirmatory screens (AID 2061303; active means well fitted inhibition curve with a large enough effect; title and protocol of this record describe different tests; further: on the % scale 0 is the no-effect control and ±100 the full control effect; nearly all actives have a fitted effect of over 45% in size)
[13] = qHTS for Inhibitors of the Aldehyde Dehydrogenase Family (ALDH1A2, ALDH1A3, ALDH2, ALDH3A1) (AID 2061307); further: nearly all actives have a fitted effect of over 50% in size
[14] = target: Aldehyde dehydrogenase, mitochondrial (Homo sapiens) (UniProt P05091); experiment: qHTS for Inhibitors of the Aldehyde Dehydrogenase Family (ALDH2) Primary screen (AID 2061308); further: nearly all actives have a fitted effect of over 55% in size; further: potency means the concentration at half of the fitted maximal effect
[15] = target: Retinaldehyde dehydrogenase 3 (Homo sapiens) (UniProt P47895); experiment: qHTS for Inhibitors of the Aldehyde Dehydrogenase Family (ALDH1A3) Confirmatory screens (AID 2061311); further: nearly all actives have a fitted effect of over 60% in size; further: potency means the concentration at half of the fitted maximal effect
[16] = target: Retinal dehydrogenase 2 (Homo sapiens) (UniProt O94788); experiment: qHTS for Inhibitors of the Aldehyde Dehydrogenase Family (ALDH1A2) Confirmation screens (AID 2061314); further: on the % scale 0 is the no-effect control and ±100 the full control effect; nearly all actives have a fitted effect of over 65% in size
[17] = target: Retinaldehyde dehydrogenase 3 (Homo sapiens) (UniProt P47895); experiment: qHTS for Inhibitors of the Aldehyde Dehydrogenase Family (ALDH1A3) Primary screen (AID 2061315);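 further: plate controls were DMSO vehicle for no effect and reference inhibitor for full effect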

Nc1nc2ccc(OC(F)(F)F)cc2s1
inactive: activation [1] -8.55% and 47.5% | Potency [2] | Potency [3] | viability [4] 89.4%
active: Potency [5] 20.9 µM | Potency [6] 23.5 µM | Potency [7] 16.6 µM | Potency [8] 26.3 µM

CCOC(=O)C1=C(C)NC(C)=C(C(=O)OCC)C1c1c(F)c(F)c(F)c(F)c1F
inactive: activation [1] 26.5% | Potency [2] | Potency [3]

CC(C[N+](C)(C)C)OC(N)=O (configuration not stated)
inactive: activation [1] -5.86% and -4.18% and -40.2% | Potency [2] | Potency [3] | viability [4] 116% | Potency [6] | Potency [7] | Potency [9] | Potency [10]

NC(CO)C(=O)NNCc1ccc(O)c(O)c1O (configuration not stated)
inactive: activation [1] -10.9% and -15.4% and 9.06% | Potency [2] | Potency [6] | Potency [7] | Potency [8] | Potency [10]

Cc1cccc(-c2[nH]ncc2-c2ccc3ncccc3n2)n1
active: Potency [7] 20.9 µM
inactive: activation [1] 39.6% and -70.9% | Potency [2] | Potency [3] | viability [4] 105% | Potency [5] | Potency [6] | Potency [9] | Potency [10]

CN1[C@@H](CC(=O)c2ccccc2)CCC[C@H]1C[C@H](O)c1ccccc1
inactive: activation [1] 1.49% | Potency [2] | Potency [3]

CC1CCN(CC[C@H]2CCCN2S(=O)(=O)c2cccc(O)c2)CC1
inactive: activation [1] -4.01% | Potency [2] | Potency [3]

CCC(C)N(C)C(=O)c1cc2ccccc2c(-c2ccccc2Cl)n1 (configuration not stated)
inactive: activation [1] 12.4% and -31.8% | Potency [2] | Potency [3] | viability [4] 102% | Potency [7] | Potency [8] | Potency [9] | Potency [10]

O=C1NC(c2cccc([N+](=O)[O-])c2)=CCN1c1ccccc1O
inactive: activation [1] 5.67% and -12.4% | Potency [2] | Potency [11]

C#CC(=O)N(c1ccc(OC)cc1OC)C(C(=O)NCC(=O)OCC)c1cccs1 (configuration not stated)
inactive: Potency [12] | Potency [13]
active: Potency [1] 7.57 µM

CC(C)NC[C@H](O)COc1cccc2[nH]ccc12
inactive: activation [1] 15.4% | Potency [2] | Potency [3]

Nc1ccc(CCNc2ncnc3c2ncn3C2OC(CO)C(O)C2O)cc1 (configuration not stated)
inactive: activation [1] -6.89% | Potency [2] | Potency [3]

CSC(=N)N
inactive: activation [1] 3.81% | Potency [2] | Potency [3]

CN(C)CCCN1c2ccccc2CCc2ccc(Cl)cc21
inactive: activation [1] 5.09% and -16.2% | Potency [2] | Potency [3] | Potency [8] | Potency [10]

Nc1nc(OCc2ccccc2)c2[nH]cnc2n1
inactive: activation [1] 4.06% | Potency [2] | Potency [3] | Potency [8]

COc1ccc(C2CNC(=O)C2)cc1OC1CCCC1 (configuration not stated)
inactive: activation [1] 8.47% and 29.3% | Potency [2] | Potency [3] | viability [4] 119% | Potency [5] | Potency [6] | Potency [7] | Potency [8] | Potency [9] | Potency [10]

CCCCS(=N)(=O)CCC(N)C(=O)O (configuration not stated)
active: Potency [6] 21.5 µM
inactive: activation [1] -49.8% | Potency [2] | Potency [3] | viability [4] 120% | Potency [7] | Potency [8] | Potency [9] | Potency [10]

O=C1NCN(c2ccccc2)C12CCN(CCCC(c1ccc(F)cc1)c1ccc(F)cc1)CC2
inactive: activation [1] -12.6% and -53.2% | Potency [2] | Potency [3]

O=c1c(O)c(-c2ccc(O)c(O)c2)oc2cc(O)cc(O)c12
inactive: activation [1] -2.54% and -9.6% and 3.95% | Potency [2] | viability [4] 113% | Potency [5] | Potency [6] | Potency [7] | Potency [8] | Potency [9] | Potency [10]

COc1cccc(OC)c1C(=O)N[C@@H]1C(=O)N2[C@@H]1SC(C)(C)[C@@H]2C(=O)O
inactive: activation [1] -33.3% and -3% | Potency [12] | Potency [13] | Potency [14] | Potency [15] | Potency [16] | Potency [17] | Potency [11]

O=C(NCCN1CCN(c2cccc3ccc(O)cc23)CC1)c1ccc(F)cc1
active: Potency [13] 15.8 µM | Potency [15] 5.04 µM | Potency [11] 10.1 µM
inactive: activation [1] -8.04% | Potency [12] | Potency [14] | Potency [16]

NCc1ccc(OCCCc2sc(-c3ccc4c(c3)/C(=N/Nc3nc5ccccc5s3)CCC4)nc2C(=O)O)cc1
inactive: activation [1] 7.64% | Potency [12] | Potency [13] | Potency [16] | Potency [5] | Potency [10]
active: Potency [14] 31.6 µM | Potency [15] 14.2 µM | Potency [3] 7.08 µM | Potency [4] 0.332 µM | Potency [7] 0.166 µM | Potency [8] 0.209 µM

Fc1ccc(-c2nc(C3CCNCC3)sc2-c2ccnc(NC3CC3)n2)cc1
active: Potency [1] 26.9 µM
inactive: Potency [12] | Potency [13] | Potency [14] | Potency [15] | Potency [16] | Potency [17] | Potency [11]

O=C(O)c1n[nH]c2c1C[C@H]1C[C@@H]21
inactive: activation [1] -8.11% | Potency [12] | Potency [13] | Potency [14] | Potency [15] | Potency [16] | Potency [17] | Potency [11]

Cc1cn(C[C@H](N)C(=O)O)c(=O)n(Cc2ccsc2C(=O)O)c1=O
inactive: activation [1] 15.3% | Potency [12] | Potency [13] | Potency [14] | Potency [15] | Potency [17] | Potency [11]
active: Potency [3] 12.6 µM

C[S+](CC[C@H](N)C(=O)[O-])C[C@H]1O[C@@H](n2cnc3c(N)ncnc32)[C@H](O)[C@@H]1O (some centres not stated)
inactive: activation [1] 12.3% | Potency [12] | Potency [13] | Potency [14] | Potency [15] | Potency [16] | Potency [17] | Potency [11]
